From the supplement of paper PMC11417369
± gives the standard deviation of the averaged measurements. Over roughly 25,000 sequences, “ln(normalized median fluorescence intensity)” has its median near 7.9; the highest 2% begin near 11. The list comes from a sample in which the highest values are over-represented; it also holds similar and randomly drawn sequences.

Tested on: PfAP2-I AP2 domain 3 (GST-tagged)
Experiment: gcPBM binding intensity (ln(normalized median fluorescence intensity)); higher = stronger DNA binding
Method in brief: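 After 1 h on an Agilent 4 × 180k array of primer-extended double-stranded 36-bp intergenic genomic probes and negative controls, bound GST-tagged P. falciparum DNA-binding domains were detected with Alexa488 anti-GST antibody and scanned at 488 nm. The domains had been expressed in E. coli, and binding took place in 1× PBS with 1% milk, 0.2 mg/ml BSA, 0.5% salmon testes DNA and 0.03% Triton X-100. Binding intensity is the highest Masliner-normalised natural-log median intensity across replicate spots of either probe orientation.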

Sequence	gcPBM binding intensity (ln)
GAAGTAGATGGAAAAGTGCACTGTAATGGTTATATT	10.6 ± 0.035
AAAAAAAAAAAAAAAACACACATAAATAGCTCAAAT [CACACA_site3973]	8.78 ± 0.49
ATTATTAATAATTGTGTGCACAAATATTTATATGCT	10.815 ± 0.007
AAAGGGATGTTCATTCTTTTTTTTTTTTTTGTATAT [CACACA_negctrl_site511]	7.16 ± 0.6
AAATATAATATATGCACACATACATACATATATATA [CACACA_site104]	9.41 ± 0.3
ATTATAATGGTAAAGTGTACAAATTTTTATTACACC [XGTACX_site5274]	8.49 ± 0.092
ATGGATTATACGTGCACACATATATACAAATAAATA [CACACA_site640]	11.19 ± 0.035
TAATAATTTTATAAAGTGCATAAAAATAAAAATTTT	10.6 ± 0.36
TTATAAATTTAAAAAGTGCATAATAATAACAAAAAG	11.2 ± 0.67
GATTATTTCTAAAAAGTGCATATTTAAAAATCTCCT	9.815 ± 0.035
TTCAATAGGTATAATTGTACTTAATAATATATTGTT [XGTACX_site8363]	7.53 ± 0.42
AGTAATAGTTTGTGCACACTCAAGTATATCATAGAT [CACACA_site6082]	11 ± 0.23
CATAATACATATAACACACACAATTATACATAAAAT [CACACA_site3233]	7.88 ± 0.33
CGTTATATCAAAGGAGTGCATTATGAATACGTTTTA [GTGCAC_site9837]	11.4 ± 0.65
TATATATATATGTGCACACATATATAATATGTATAA [CACACA_site715]	10.1 ± 0.42
TTTTTTTTTTTTGTAATACACACCACTATATGTTAT [CACACA_site1844]	8.15 ± 0.73
AAATATAATTAATGATGTACACTTATAGATATTGAT [XGTACX_site8435]	8.09 ± 0.24
ACACCTATAAATTAAGTGCATTTTTTTTGATGTTAT	9.45 ± 0.46
ATATATATATAATTTGTACACACAAATATGCATATA [CACACA_site9136]	9.18 ± 0.24
TTTATAAAGGGAAAGGTGCAAAAGGTGAAAGTTTTA	10.9 ± 0.44
AAAAAAAAAAAACACACACACACACCGATACATACA [CACACA_site8849]	7.92 ± 0.45
AACTCATAGGAGTGTGCACACAAAAAATTAAAAAAA [CACACA_site8996]	9.52 ± 0.42
TATAAGAGGATATATACACACAAAAATATGTACAGT [CACACA_site6885]	7.92 ± 0.52
ATATATTATAGAGGTGTGCACTACATACATTATAAT [GTGCAC_site9991]	10.9 ± 0.4

Sequence	gcPBM binding intensity (ln)
AGAATTTTATTATATTGTACTTTTTATAAACCTTGT [XGTACX_site7495]	7.7 ± 0.71
CTATTTAAAATATGAACACACATTATTTGTTTTAGA [CACACA_site2713]	7.42 ± 0.43
TTTTTTTTTTTTGAAGTGCATTACTTTTTTTGTATT [GTGCAC_site9811]	11 ± 0.44
ATAGTAATGCATAAATATATATTATATATATATATA [XGTACX_negctrl_site576]	9.21 ± 0.49
TATATTTTTATGTGTGTGCACAAAATAACAAAATAT [GTGCAC_site9596]	11.1 ± 0.35
AGGCACGTGTTATATACACACATAATCAAATAAACT [CACACA_site7852]	8.11 ± 0.61
CATATGTTATATGTAGTGCATTACTATAGGATTTAT [GTGCAC_site9860]	11.4 ± 0.64
ATACATTCAAAATATACACACATATATCTATAATAT [CACACA_site6576]	7.69 ± 0.65
ATAGGCACTTTTTGCACACGTATGAATAACAAAATA [CACACA_site5069]	9.54 ± 0.13
AATGCACTATTTAAAAGTACACATAAGAAAAGCATA [XGTACX_site1739]	9.24 ± 0.28
TTTTTTTTTAAGCAAAGGAAATCAAAATAAAAATAT [CACACA_negctrl_site719]	7.92 ± 0.56
TATATGTATGTTTGTGTGCACACATAAATATTATAT	9.79 ± 0.042
GAAAAAAAAATATCTTGTACTTACATAACTATTGGT [XGTACX_site5326]	7.61 ± 0.5
ATTGTATTAAAATGCACACATATCAAGAGGAATTTT [CACACA_site283]	9.095 ± 0.064
TAATTAAAAAATAAAAAAAAAAAAAATTAAAACAAA [CACACA_negctrl_site500]	7.2 ± 0.58
TATATACTCATGCGCACACACAAGTGGGAAATTTGG [CACACA_site5056]	8.35 ± 0.6
TATAATAATATAATGGTGCATGTATATAACCATATA	9.21 ± 0.14
ATAACAAAATGAAGAGTGCATTACCAAGTGGGTAAA [GTGCAC_site9450]	10.93 ± 0.014
TGTTTTTTTATTTTCACACATAATCCAATTATACAT [CACACA_site6070]	8.22 ± 0.55
GTTATAAACAAAATAAATATATGAATATATAATAAT [XGTACX_negctrl_site96]	7.46 ± 0.5
TAAACATAAATATGCACACATATACATATATTCATA [CACACA_site2667]	8.69 ± 0.099
TAGAATGTATGTAGTGCACACCTCTATAATATATTA [CACACA_site1873]	11.3 ± 0.6
ATATATATTATATATAGTACTTTTTTGCGCAAATAT [XGTACX_site6849]	8.08 ± 0.44
TATTAATATATAGTAGTGCAATAAAGATATACTGAA	10.9 ± 0.58

Sequence	gcPBM binding intensity (ln)
TGTGTATATCGATAAAGTACATTTGAAAAGTGACTT [XGTACX_site6957]	7.62 ± 0.51
AAAAAAAAAAAAAAGGTGCATACTTTGAATTAATAT [GTGCAC_site9401]	9.87 ± 0.17
TCTAATAAAATAAATACATGCATACATACATACATA [TGCATGCA_site895]	7.76 ± 0.63
ACATCATAAAATTTATGTACACATTTTTAATTATAC [XGTACX_site7759]	8.19 ± 0.19
TTTCTTTTTTTTTAATGTACTTTTTTTATAAAAGGT [XGTACX_site5688]	7.99 ± 0.23
TATAATTTATTAAGGGGTACATATATTTCATGATAA [XGTACX_site5141]	7.88 ± 0.37
CATATTGGTATGCTCATGCACTTTTATTTTGTTATT [GTGCAC_site9553]	8.52 ± 0.53
CATATTCCCCCCCACACACACACACGCATACATACC [CACACA_site7148]	10.8 ± 0.33
AAATATAATATATGCACACATACATACAGATATATA [CACACA_site4235]	9.22
ATTATATTTATGTTGGTGCATTATACATGAAATTTA	11.5 ± 0.43
ATATATTATATTTAAGTGCATTAATTAAAATGCTTA [GTGCAC_site9403]	11.1 ± 0.73
TTAATGCACTTTATTACACACACTAGTTCATTACCT [CACACA_site2294]	11.5 ± 0.95
TTTTTTTTTAATTATGCATGTAAATTATATATTATA [TGCATGCA_site335]	8.55 ± 1.1
AAATATATATAAAACTCACACATTATCTTATAACCA [CACACA_site5268]	7.83 ± 0.23
ATATTATATCTAATCGTGCACAACTGTACATTTGTC	10.5 ± 0.12
AAAATTATTTAGTAAGTGCAAAAAAAAAAAAAAAAA	10.1 ± 0.23
TTATATAAAGAATGTACACACAGAAATGCACAGACA [CACACA_site5288]	9.43 ± 0.29
ACCCATTTTAATTTAGTGCACATTTTACCTTTATAC	11.4 ± 0.35
ATATATATGTATACATGTACATATTTTATTATGTGC [XGTACX_site7207]	7.9 ± 0.61
TTTTGTTATTTTTTAGTGCATATAAAGGTTGTTAAG	10.7 ± 0.4
AAATATATAAAAGTATGTACATATGAAAAATATATA [XGTACX_site6165]	8 ± 0.52
TTGTTCTTTTTTTTTTTATTTTTTAATTTGAAAAGA [CACACA_negctrl_site209]	7.72 ± 0.5
TAATTGATTCTTCACCGTACTCACACATATATATAT [XGTACX_site6530]	8.99 ± 0.085
AAATATATGTTATATGTGCACTTTTTTTTTTTTTTT [GTGCAC_site9667]	10.21 ± 0.035

Sequence	gcPBM binding intensity (ln)
GAAATTACTTTATAAACACACATTTATTTTATTTTA [CACACA_site7007]	7.95 ± 0.26
ATTAAGACACATTGCACACGTGCACCCATAGAAAAA [CACACA_site408]	11.02 ± 0.099
TAAACGTTAGTATGTGTGCACATTAGTAATTTAAAA	9.65 ± 0.3
ACTTAGGAAATAAAACGTACATTAAATATATACATA [XGTACX_site2990]	7.84 ± 0.35
CTTTTTTTGACCTTAGTGCAAATAACTATATATTAT	10.5 ± 0.41
TATATATATATATATGTGCACTGAAAGAATTATACA [GTGCAC_site9586]	10.7 ± 0.13
TTAATATAACTTTTTGCACACTTAATTTTTTTTTTT [CACACA_site3364]	9.32 ± 0.085
AGTTTCTATTTAGTGTGTACTTAAGAAAAATATCTC [XGTACX_site82]	7.88 ± 0.4
AATTAATAAGAAAGGTGTACAGAAAAAAAAAAATAT [XGTACX_site2106]	8.46 ± 0.43
ATTTTTAATATTATTACACACACTAATAAAAAAAAA [CACACA_site8265]	7.96 ± 0.27
ATGTTAATTAATGAGGTGCATTGAATATTTCAATAA	10.9 ± 0.73
GTTAAAATTTGTCAATGTACAGAAATAATAAAAAAA [XGTACX_site1879]	7.97 ± 0.62
GAATAATATGGACATACACACATATACATACCTATA [CACACA_site7075]	8.07 ± 0.59
AAAAAAGACCATGTTAGTACATAAGATTTTTTTCAT [XGTACX_site4298]	7.53 ± 0.57
ATATATATAATATGATGTACTATTTTGATAAAAAAT [XGTACX_site3975]	8.23 ± 0.54
TATAAATTAAAATGTGTGCACTAAATTGAAATAGAA	11.5 ± 0.53
TATATATATAAATGAATGCACTTTAGAAAAAAGTAC	10.2 ± 0.23
AAAAAATTAAAAATCACACATAAATATATATAAAAA [CACACA_site4192]	7.53 ± 0.67
TTAACAAATAAATGCACACATATATATAAATAATAT [CACACA_site28]	9.52 ± 0.35
AATGTCATCATATTCATATATATTTATTTCTTTTTG [GTGCAC_negctrl_site500]	7.68 ± 0.57
ATTTTATTTTCATATGAACACACATATATATATTAT [CACACA_site8741]	8.35 ± 0.45
